Laboratory results: PubChem BioAssay AID488975 (Johns Hopkins Ion Channel Center, 2010)
Out of some 310,000 compounds screened, about 2,600 (0.84%) were called active.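 How the source made its calls: active means B-score over 3 SD under the library average, and starting fluorescence ratio not unusually high; inactive means the rest.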 The sample as a whole holds a higher share of actives than the screen did.

Each compound was assayed against High affinity choline transporter 1 (Homo sapiens) (UniProt Q9GZV3) (assay: inhibits the human high affinity choline transporter (AID 488975;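 on B-score: choline stimulus applied at its EC90 after an EC20 pre-addition; B-score computed on integrated fluorescence ratio after choline addition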)). Settings: CHT-expressing cells, membrane potential dye, choline response, at 10 µM; hits give low values.
Sequence of High affinity choline transporter 1 (Homo sapiens) (Q9GZV3 whole entry, looked up): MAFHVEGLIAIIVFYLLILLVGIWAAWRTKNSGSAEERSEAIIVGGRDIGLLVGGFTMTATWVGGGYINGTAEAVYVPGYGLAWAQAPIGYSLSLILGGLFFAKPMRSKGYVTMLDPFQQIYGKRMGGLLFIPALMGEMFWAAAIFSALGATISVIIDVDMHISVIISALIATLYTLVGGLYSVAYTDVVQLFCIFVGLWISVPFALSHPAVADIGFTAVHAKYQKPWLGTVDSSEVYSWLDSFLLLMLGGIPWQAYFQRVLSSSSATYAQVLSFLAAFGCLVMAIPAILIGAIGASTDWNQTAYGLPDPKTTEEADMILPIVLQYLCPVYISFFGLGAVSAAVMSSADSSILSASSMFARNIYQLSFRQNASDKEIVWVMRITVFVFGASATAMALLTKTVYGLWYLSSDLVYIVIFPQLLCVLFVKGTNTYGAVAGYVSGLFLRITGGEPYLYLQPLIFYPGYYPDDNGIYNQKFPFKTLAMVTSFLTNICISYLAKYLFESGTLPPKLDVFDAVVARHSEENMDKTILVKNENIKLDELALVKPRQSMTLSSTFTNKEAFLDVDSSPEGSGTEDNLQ

B-score, active:
CC1CN(S(=O)(=O)c2ccc(C(=O)NN3CCN(C)CC3)cc2)CC(C)O1 (configuration not stated) -5.14
Cc1cc(NS(=O)(=O)c2ccc(NC(=O)C(C)Oc3cccc(C)c3C)cc2)nc(C)n1 (configuration not stated) -9.11
O=C(NCCCn1ccnc1)C(=O)c1cn(CC(=O)N2CCCCCC2)c2ccccc12 -6.23
COc1ccc2c(c1)OC(O)(C(F)(F)C(F)F)CC2=O (configuration not stated) -5.18
Cc1ccc2c(C)c(C(=O)N3CCC(N4CCC(C(=O)NC5CC5)CC4)CC3)oc2c1 -8.96
COc1ccc(N2C(=O)CNC2=S)cc1 -7.99
CCCCCn1c(=O)c(C(=O)OCC)c(Cl)c2ccccc21 -5.74
O=[N+]([O-])c1ccccc1Nc1ccc(O)cc1 -5.48
CCN(CC(=O)NCc1ccc(Cl)cc1)C(=O)CSc1ccccc1 -5.83
CCOc1ccc(/C=C2\SC(=S)N(NC(=O)c3ccncc3)C2=O)cc1OC -5.15
COc1ccc(NC(=O)c2sc(N)nc2-c2ccccc2)cc1 -8.57
CCN(Cc1ccccc1)S(=O)(=O)c1cc(C(=O)O)ccc1OC -5.82
C/C(=N/NC(=O)c1cc(Cl)ccc1O)C12CC3CC(CC(C3)C1)C2 -7.51
COC(=O)C(C(=O)Nc1cccc(Cl)c1C)C1CCCC1 (configuration not stated) -5.46
COc1cc2ccccc2cc1C(=O)Nc1ccc(S(=O)(=O)Nc2cc(C)on2)cc1 -5.68
CC(=O)c1ccc(Oc2cc(C)nc(-n3nc(C)cc3C)n2)cc1 -5.97
CCc1ccc2c(c1)C1(NN=C(c3ccccc3)S1)C(=O)N2 (configuration not stated) -6.53
CC1CCCC(NC(=O)c2cccc(N3CCCC3=O)c2)C1C (configuration not stated) -5.25

B-score, inactive:
CN(C)CCCN(C(=O)c1ccc(S(=O)(=O)N2CCCCCC2)cc1)c1nc2cc3c(cc2s1)OCCO3
CC1=NNC(=O)C1Cc1c(Cl)cccc1Cl (configuration not stated)
COc1ccc(N2CCN(C(=O)COC(=O)c3cccc(S(=O)(=O)Nc4ccccc4OC)c3)CC2)cc1
O=C(C1CCN(S(=O)(=O)c2ccc(Br)s2)CC1)N1CCN(C2CCCCC2)CC1
CN(CC(=O)NCc1ccc(Cl)cc1)S(=O)(=O)c1cccs1
O=C(NCCc1ccco1)C(=O)NCCC1CCCCN1S(=O)(=O)c1ccccc1 (configuration not stated)
O=C(CCNC(=O)c1ccc(Br)cc1)Nc1cccc(S(=O)(=O)N2CCCCC2)c1
CCC1CCCCN1CCCNC(=O)Cn1nc(-c2ccccc2)ccc1=O (configuration not stated)
OCc1ccc(-c2ccccc2)c(-c2ccccc2)c1
CCC(=O)Nc1nnc(S(=O)(=O)N2CCCc3ccccc32)s1
C/C(=N\NC(=O)c1cccnc1)c1ccc(-c2ccccc2)cc1
CC(Sc1nn(-c2ccc(Cl)cc2)c(=S)s1)C(=O)NCC1CCCO1 (configuration not stated)
COc1ccc(C(=O)NCC(c2ccco2)N2CCc3ccccc32)cc1OC (configuration not stated)
Cc1sc2ncnc(N3CCC(C(=O)Nc4nc5ccc(Cl)cc5s4)CC3)c2c1C
CN(Cc1ccccc1F)C(=O)C(Cc1ccccc1)NC(=O)c1ccccc1 (configuration not stated)
Cc1ccc(C(=O)C(C)OC(=O)Cc2n[nH]c(=O)c3ccccc23)cc1C (configuration not stated)
CC(C)C(=O)Nc1cccc(NC(=S)NC(=O)C(c2ccccc2)c2ccccc2)c1
NC(=O)c1ccc(CN2CCC(Cc3ccccc3)CC2)cc1
O=C(CCCN1C(=O)/C(=C\c2ccccc2)SC1=S)Nc1ccccc1O
NC1=NC(c2ccc([N+](=O)[O-])cc2)N(c2ccc(F)cc2)C(N)=N1 (configuration not stated)
CCC1(c2ccccc2)NC(=O)N(CC(=O)c2ccc3c(c2)OCO3)C1=O (configuration not stated)
CC1(C)CC(=O)c2sc(N)nc2C1
CS(=O)(=O)N(CC(=O)N1CCN(c2cccc(Cl)c2)CC1)c1ccccc1
CCC1(c2ccccc2)NC(=O)N(CC(=O)Nc2ccccc2C(=O)NC2CCCC2)C1=O (configuration not stated)
C=C(C)CNC(=O)c1ccc(OC2CCN(C(=O)COC)CC2)cc1
Cc1c(Cl)c([N+](=O)[O-])nn1CC(=O)NCC1CCCO1 (configuration not stated)
C=CCOc1ccc(/C=C/C(=O)OCC(=O)NC(C)c2ccc(F)cc2)cc1 (configuration not stated)
COc1ccc(NC(=O)CN(C)C(=O)Cc2coc3cc(C)c(C)cc23)cc1
COc1ccc(Cl)cc1NC(=O)CN(C)C(=O)CNC(=O)C12CC3CC(CC(C3)C1)C2
O=C(COc1ccc(Cl)cc1)N1CCN(c2cccc(C(F)(F)F)c2)CC1
Cc1ccc(-c2nn(-c3ccccc3)cc2C(=O)NCCCN2CCCC2=O)cc1
CCN(CC)C(=O)CC(c1ccc2c(c1)OCO2)c1c(OC)cc(OC)c2c(-c3ccccc3)cc(=O)oc12 (configuration not stated)
CN(C)CCn1c2c(c(SCC(=O)NCc3ccccc3)nc1=O)CCC2
Cc1ccc(C(=O)CSc2ccccc2C(=O)O)cc1
O=C(NCCC1CCCCN1S(=O)(=O)c1ccc(Cl)cc1)C(=O)NCc1ccco1 (configuration not stated)
C=CCNC(=O)C1CC2c3ccccc3C1c1ccccc12 (configuration not stated)
COc1ccc(OC)c(NC(=O)c2cccc(S(=O)(=O)N3CCN(C(C)=O)CC3)c2)c1
COc1ccc(CC2c3cc(OC)c(OC)cc3CC[N+]2(C)CCC(=O)OCCCCCOC(=O)CC[N+]2(C)CCc3cc(OC)c(OC)cc3C2Cc2ccc(OC)c(OC)c2)cc1OC (configuration not stated)
O=C(O)c1ccccc1C(=O)Nc1ccccc1[N+](=O)[O-]
CCN(CC)CCn1c2c(c(SCC(=O)Nc3ccc(C(C)C)cc3)nc1=O)CCC2
CCCn1c(C)cc(/C=C(\C#N)C(=O)OCC(=O)N(C)c2c(N)n(Cc3ccccc3)c(=O)[nH]c2=O)c1C
CCc1cc2c(NC3CCCC3)ncnc2s1
CN1C(C(=O)NCc2ccco2)CC2Cn3c(nc4ccccc43)C21 (configuration not stated)
CNC(=O)/C(=C\C=C\c1ccccc1)NC(=O)c1ccc([N+](=O)[O-])cc1
CN1CCN(NC(=O)c2ccc(S(=O)(=O)N3CCCCCC3)cc2)CC1
O=C(/C=C\c1cn(-c2ccccc2)nc1-c1cccs1)N1CCOCC1
COC(=O)[C@@]12CCCN1[C@H](c1ccc(-c3ccc(F)cc3)c(OC)c1)[C@H]1C(=O)N(C)C(=O)[C@H]12
CC1CC(C)(C)CC2(C1)NC(=O)N(CC(=O)Nc1nccs1)C2=O (configuration not stated)
COc1cccc(CNC(=O)C(=O)NCCC2CCCCN2S(=O)(=O)c2ccc(C)cc2)c1 (configuration not stated)
CCCCCN(C(=O)CCC(=O)OCC(=O)NC1CCC(C)CC1)c1c(N)n(CCCC)c(=O)[nH]c1=O (configuration not stated)
Cc1ccc2nc(NC(=O)CSc3nc(=O)n(CCCN(C)C)c4c3CCC4)sc2c1
O=c1c2ccccc2nnn1CSc1nnnn1-c1ccccc1
COc1ccccc1CCNC(=O)C(=O)NCCC1CCCCN1S(=O)(=O)c1cccs1 (configuration not stated)
COc1ccccc1NC(=O)Nc1nc(CC(=O)Nc2ccccc2F)cs1
CCOC(=O)C(C)N(c1ccccc1Cl)S(C)(=O)=O (configuration not stated)
CC(=O)Nc1ccc(C(=O)Nc2cccc(S(=O)(=O)NC3=NCCC3)c2)cc1
Cc1onc(-c2ccccc2Cl)c1C(=O)OCc1nnc(-c2ccccc2)o1
Cc1ccc(C)c(C(=O)N2CCC(n3nccc3NC(=O)C3CC3)CC2)c1
COc1ccc(/C=C2\SC(=O)N(CCC(=O)NCCCn3ccnc3)C2=O)cc1
N#CCCN(CCC#N)c1nnc(-c2ccccc2)s1
O=C(NCc1ccccn1)Nc1ccc(Cl)cc1
CCN1C(=O)[C@H]2[C@@H](c3ccc(SC4CCCCC4)c(OC)c3)N[C@@](Cc3ccccc3)(C(=O)OC)[C@H]2C1=O
CCN1C(=O)[C@H]2[C@@H](c3ccc(-c4ccc(OC)cc4)cc3)N[C@@](Cc3ccccc3)(C(=O)OC)[C@H]2C1=O
COc1ccc(S(=O)(=O)N(CC(=O)N/N=C/c2ccc(C(=O)O)cc2)Cc2ccccc2)cc1OC
CCN(CC)CCn1cnc2c1c(=O)[nH]c(=O)n2Cc1ccccc1
COc1cc(OC)cc(C(=O)Nc2ccc(S(=O)(=O)Nc3cc(C)on3)cc2)c1
CCCNC(=O)CCn1cc(-c2ccc(OC)cc2)nc1CCN
CN(C(=O)CN1C(=O)/C(=C/c2ccc(Cl)cc2)SC1=S)C1CCS(=O)(=O)C1 (configuration not stated)
COc1ccc(S(=O)(=O)NCc2cccnc2)cc1NC(=O)c1ccc(C)cc1
CC(C)CN(C(=O)COC(=O)c1ccc2ccccc2c1)c1c(N)n(Cc2ccccc2)c(=O)[nH]c1=O
O=S(=O)(c1cccc(-c2nnc3n2CCCCC3)c1)N1CCOCC1
Cc1ccc(CNC(=O)C(=O)c2cn(CC(=O)N3CCCC3)c3ccccc23)cc1
O=C(Nc1ccc(F)c([N+](=O)[O-])c1)C1CCCO1 (configuration not stated)
O=C(Nc1ccccc1)c1ccco1
NC(=O)c1ccsc1NC(=O)COC(=O)Cc1n[nH]c(=O)c2ccccc12
CC(C)Oc1ccc(S(=O)(=O)N2CCOCC2)cc1NC(=O)C1CSC2(C)CCC(=O)N12 (configuration not stated)
CC(C)c1ccc(NC(=O)C2CCCN(S(=O)(=O)c3cccnc3)C2)cc1 (configuration not stated)
Cc1ccc2nc(Nc3ccccc3O)nc(-c3ccccc3)c2c1
O=C(NCCC1CCCCN1S(=O)(=O)c1ccc(F)cc1)C(=O)NC1CC1 (configuration not stated)
